{"source": "PubChem BioAssay AID504339", "about": "(National Center for Advancing Translational Sciences (NCATS), 2011)", "note": "The whole screen tested about 390,000 compounds, of which about 17,000 (4.4%) were called active. Entries that show only a call come without a potency. About 8% were inconclusive and are not listed. The sample holds actives, similar compounds and a random draw of the others, so the mix is not that of the screen. Calls come from the whole dose curve; as a rule, active = well fitted inhibition curve with a large enough effect; inconclusive = small, poorly fitted or top-dose-only effect; inactive = no such curve, though single readings can be large or run the other way. Potency is the fitted concentration of half-maximal effect."}
{"molecular_target": "Lysine-specific demethylase 4A (Homo sapiens) (UniProt O75164)", "sequence (O75164 whole entry, looked up, the tested form may be a part)": "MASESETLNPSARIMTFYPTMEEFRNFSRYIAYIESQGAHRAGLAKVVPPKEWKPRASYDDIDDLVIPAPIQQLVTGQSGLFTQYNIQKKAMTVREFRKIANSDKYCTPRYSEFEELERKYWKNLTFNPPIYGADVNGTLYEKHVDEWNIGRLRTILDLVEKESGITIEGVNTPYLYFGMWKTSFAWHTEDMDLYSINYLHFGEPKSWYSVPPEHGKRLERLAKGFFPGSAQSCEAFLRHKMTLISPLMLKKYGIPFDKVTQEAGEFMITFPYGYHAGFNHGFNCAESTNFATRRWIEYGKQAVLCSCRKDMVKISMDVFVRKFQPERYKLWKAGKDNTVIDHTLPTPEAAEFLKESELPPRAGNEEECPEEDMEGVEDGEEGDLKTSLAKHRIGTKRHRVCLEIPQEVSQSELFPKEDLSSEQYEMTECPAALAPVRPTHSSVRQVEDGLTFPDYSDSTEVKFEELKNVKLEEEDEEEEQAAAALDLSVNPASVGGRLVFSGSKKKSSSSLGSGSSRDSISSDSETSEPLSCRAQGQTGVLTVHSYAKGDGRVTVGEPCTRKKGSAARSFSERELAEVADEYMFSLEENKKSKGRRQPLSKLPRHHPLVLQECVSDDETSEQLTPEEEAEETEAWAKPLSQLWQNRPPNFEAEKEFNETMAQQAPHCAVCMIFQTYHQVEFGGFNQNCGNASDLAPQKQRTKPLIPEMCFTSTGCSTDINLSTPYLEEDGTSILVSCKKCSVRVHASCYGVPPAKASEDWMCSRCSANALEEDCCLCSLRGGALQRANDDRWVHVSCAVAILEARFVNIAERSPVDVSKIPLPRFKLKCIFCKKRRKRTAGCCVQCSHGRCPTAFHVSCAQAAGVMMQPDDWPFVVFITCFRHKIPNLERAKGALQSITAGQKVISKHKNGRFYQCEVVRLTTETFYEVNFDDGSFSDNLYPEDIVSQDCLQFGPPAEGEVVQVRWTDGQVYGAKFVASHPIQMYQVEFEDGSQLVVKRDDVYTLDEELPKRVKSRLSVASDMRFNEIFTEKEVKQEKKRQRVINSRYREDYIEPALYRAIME", "assay": "qHTS Assay for Inhibitors of JMJD2A-Tudor Domain; note: nearly all actives have a fitted effect of over 50% in size", "conditions": "AlphaScreen JMJD2A-Tudor / H3K4me3 peptide binding; series mostly up to 114 µM"}
{"smiles": "C=CCn1c(COc2ccccc2C)nnc1SCC(=O)O", "Potency": "inactive"}
{"smiles": "CC1=C(c2ccc(C)cc2)S(=O)(=O)NC1=NCCCN1CCN(c2cc(C)ccc2C)CC1", "Potency": "inactive"}
{"smiles": "COc1cc(OC)cc(-c2nnc(SCC(=O)Nc3ccc(C(=O)O)cc3)s2)c1", "Potency": "inactive"}
{"smiles": "Cc1ccc(C)c(Cn2c(=O)n(CCC(=O)NCc3ccc4c(c3)OCO4)c(=O)c3sccc32)c1", "Potency": "inactive"}
{"smiles": "COc1ccc(Nc2cc(=O)oc3ccccc23)cc1", "Potency": "inactive"}
{"smiles": "COc1ccc(N2C(=O)C(CC(=O)Nc3ccccc3)N(Cc3ccc(OC)c(OC)c3)C2=O)cc1", "note": "(stereo not drawn)", "Potency": "inactive"}
{"smiles": "CCc1nc(-c2cc(S(=O)(=O)N3CCN(c4ccc(OC)cc4)CC3)ccc2OC)no1", "Potency": "79.4 µM (active)"}
{"smiles": "O=c1cc(CO)oc(C(Nc2cccc([N+](=O)[O-])c2)c2ccccn2)c1O", "note": "(stereo not drawn)", "Potency": "50.1 µM (active)"}
{"smiles": "Cc1ccc2nc(/C(C#N)=C/c3ccc(-c4ccc(C(=O)OC(C)C)cc4)o3)[nH]c2c1", "Potency": "inactive"}
{"smiles": "CCOc1ccc(CCNC(=O)c2ccc3c(c2)sc2nc(-c4ccc(F)cc4)cn23)cc1OCC", "Potency": "inactive"}
{"smiles": "C=CCn1c(=S)sc2c(=O)[nH]c(C)nc21", "Potency": "inactive"}
{"smiles": "Cc1ccc(C)c(N2CCN(C(=O)Cn3nc(C)c4sc5ccccc5c4c3=O)CC2)c1", "Potency": "12.6 µM (active)"}
{"smiles": "CCn1c(COc2c(C)cccc2C)nnc1SCc1nc2ccccc2c(=O)[nH]1", "Potency": "inactive"}
{"smiles": "COc1ccc(CCNc2ncnc3c2cnn3-c2ccc(C)cc2)cc1", "Potency": "inactive"}
{"smiles": "CCN(CC)CCNC(=O)CN1N=C(c2ccc(OC)cc2)CCC1=O", "Potency": "inactive"}
{"smiles": "CCOc1ccc(C(=O)c2cn(Cc3ccc(F)cc3)c3ccc(F)cc3c2=O)cc1", "Potency": "inactive"}
{"smiles": "COc1cc(OC)c2c(C)cc(=O)oc2c1C(CCN1CCCCC1)c1ccc(N(C)C)cc1", "note": "(stereo not drawn)", "Potency": "39.8 µM (active)"}
{"smiles": "O=S(=O)(c1cccs1)N1CCN(CCOc2ccccc2)CC1", "Potency": "inactive"}
{"smiles": "CCOc1ccccc1NC(=O)CCS(=O)(=O)c1cccc2nsnc12", "Potency": "inactive"}
{"smiles": "CCOc1ccc(CCNC(=O)c2cc3c(=O)n(C)c4ccccc4c3n2C)cc1", "Potency": "inactive"}
{"smiles": "COc1ccccc1-c1cc(C(=O)N2CCCCC2)no1", "Potency": "inactive"}
{"smiles": "Cc1cccc(NC(=O)c2cccc(S(=O)(=O)N3CCCC3)c2)n1", "Potency": "inactive"}
{"smiles": "COc1ccc(NC(=O)C2CCCN(S(=O)(=O)c3cccc4nonc34)C2)cc1Cl", "note": "(stereo not drawn)", "Potency": "inactive"}
{"smiles": "OCCNCCOc1ccc(Cl)c(Cl)c1", "Potency": "inactive"}
{"smiles": "COc1ccc(-c2c(C)nn3c(N4CCC(C(=O)NCCC(C)C)CC4)cc(C)nc23)cc1OC", "Potency": "inactive"}
{"smiles": "CCCN1CCN(CCCNC(=O)c2ccc3nc(Cc4ccccc4)oc3c2)CC1", "Potency": "inactive"}
{"smiles": "CCOC(=O)N1CCN(C(=O)C2CCN(S(=O)(=O)c3cc(Cl)ccc3OCC)CC2)CC1", "Potency": "inactive"}
{"smiles": "CCCCOc1ccc(C(=O)N2CC(=O)Nc3ccc(Br)cc3C2c2ccc(F)cc2)cc1", "note": "(stereo not drawn)", "Potency": "inactive"}
{"smiles": "CCOc1ccc(Nc2nc3c(S(=O)(=O)c4cccc(Cl)c4)nnn3c3ccsc23)cc1", "Potency": "inactive"}
{"smiles": "Cc1cccc(NC(=O)c2nnn(CC(=O)Nc3ccc(C(C)C)cc3)c2N)c1C", "Potency": "inactive"}
{"smiles": "CCc1ccc2ncc3c(-c4ccc(C)cc4)nn(CC(=O)NCc4ccccc4)c3c2c1", "Potency": "inactive"}
{"smiles": "CCOC(=O)C1CCN(c2csc3ccc(C)cc3c2=O)CC1", "Potency": "17.8 µM (active)"}
{"smiles": "O=C(Nc1ccc(S(=O)(=O)Nc2ccccn2)cc1)c1ccccc1", "Potency": "inactive"}
{"smiles": "O=C(CCC1N=C2c3ccccc3N=C(SCc3ccccc3F)N2C1=O)NCCc1ccccc1", "note": "(stereo not drawn)", "Potency": "inactive"}
{"smiles": "CCCCCn1c(CCNC(=O)c2ccc(F)cc2)nc2ccccc21", "Potency": "inactive"}
{"smiles": "CCN1CCN(CCCNC(=O)c2ccc3c(c2)sc2nc(-c4ccc(OC)cc4)cn23)CC1", "Potency": "inactive"}
{"smiles": "Oc1c(C(c2ccccc2Cl)N2CCOCC2)sc2nc(-c3ccco3)nn12", "note": "(stereo not drawn)", "Potency": "inactive"}
{"smiles": "O=C(Nc1cc(Cl)cc(Cl)c1)c1ccc2c(c1)N(Cc1cccc(Cl)c1)C(=O)c1ccccc1S2=O", "note": "(stereo not drawn)", "Potency": "inactive"}
{"smiles": "COc1cccc(CNC(=O)c2ccc3c(c2)N(Cc2ccc(C(F)(F)F)cc2)C(=O)c2ccccc2S3)c1OC", "Potency": "inactive"}
{"smiles": "O=C(CSc1nc(-c2ccccc2)cs1)Nc1cccc([N+](=O)[O-])c1", "Potency": "inactive"}
{"smiles": "CNc1ccc(NC(C)=O)cc1[N+](=O)[O-]", "Potency": "inactive"}
{"smiles": "CCN(C(=O)COC(=O)c1sccc1C)c1c(N)n(Cc2ccccc2)c(=O)[nH]c1=O", "Potency": "inactive"}
{"smiles": "COc1cc(C2C3=C(CCCC3=O)OC3=C2C(=O)CCC3)ccc1OCC(=O)Nc1ccccc1", "Potency": "inactive"}
{"smiles": "C#CCOc1ccccc1/C=C1/C(=O)ON=C1C", "Potency": "inactive"}
{"smiles": "CC(C)(C)n1c(=O)[nH]c2c(c1=O)CCC2", "Potency": "inactive"}
{"smiles": "O=C(CN1CCCCCC1)Nc1c(Cl)cc(Cl)cc1Cl", "Potency": "inactive"}
{"smiles": "Cc1cccc(CNC(=O)c2cnc3sc(N4CCCCC4)nn3c2=O)c1", "Potency": "inactive"}
{"smiles": "CC1Cc2cc(/C(O)=C3\\C(=O)C(=O)N(CCN4CCOCC4)C3c3ccccc3F)ccc2O1", "note": "(stereo not drawn)", "Potency": "39.8 µM (active)"}
{"smiles": "O=C(CN1C(=O)C2C3C=CC(C3)C2C1=O)NCCc1ccccc1Cl", "note": "(stereo not drawn)", "Potency": "inactive"}
{"smiles": "COC(=O)c1cccc(Cn2nnc3sc4c(c3c2=O)CCC(C(C)(C)C)C4)c1", "note": "(stereo not drawn)", "Potency": "inactive"}
{"smiles": "O=C(CSc1nc2nccnc2c(=O)n1CCc1c[nH]c2ccccc12)Nc1ccccc1F", "Potency": "inactive"}
{"smiles": "CCC(CO)Oc1cc(NCc2ccccc2)c2ncn(C3CCCC3)c2c1", "note": "(stereo not drawn)", "Potency": "56.2 µM (active)"}
{"smiles": "Oc1ccc(C2Nc3cccc4cccc(c34)N2)cc1", "Potency": "44.7 µM (active)"}
{"smiles": "CCn1c(SCC(=O)Nc2nc(C)cs2)nnc1C(C)NC(=O)c1ccccc1", "note": "(stereo not drawn)", "Potency": "79.4 µM (active)"}
{"smiles": "O=C(c1ccc(F)cc1)N1CCC(n2nnc3ccccc32)CC1", "Potency": "inactive"}
{"smiles": "FC(F)(F)c1ccc(-n2cn[nH]c2=S)cc1", "Potency": "8.91 µM (active)"}
{"smiles": "CN(C)CCOC1c2ccccc2-c2ccccc21", "Potency": "1.41 µM (active)"}
{"smiles": "Fc1ccc(-c2nc(Nc3cccc(Cl)c3)nc3c2COc2ccccc2-3)cc1", "Potency": "inactive"}
{"smiles": "Cc1cccc(NC(=O)CSc2nc3c([nH]c4ccccc43)c(=O)n2-c2cc(C)cc(C)c2)c1", "Potency": "inactive"}
{"smiles": "CCOc1ccc(Nc2ncnc3scc(-c4ccc(OC)cc4)c23)cc1", "Potency": "inactive"}
{"smiles": "Cc1ccc(Nc2cc(C)nc3c(C)ccc([N+](=O)[O-])c23)cc1", "Potency": "35.5 µM (active)"}
{"smiles": "COC(=O)c1ccc(/C=N/OCC(=O)Nc2cc(F)ccc2F)cc1", "Potency": "inactive"}
{"smiles": "Cc1cccc(OCC(O)CN2CCN(CCN3C(=O)c4cccc5cccc(c45)C3=O)CC2)c1C", "note": "(stereo not drawn)", "Potency": "39.8 µM (active)"}
{"smiles": "Cc1ccccc1NC(=O)c1c(NC(=O)c2ccccc2F)sc2c1CCC(C)C2", "note": "(stereo not drawn)", "Potency": "inactive"}
{"smiles": "O=C(CCS(=O)(=O)c1ccccc1)N(Cc1cccnc1)c1nc2c(F)cccc2s1", "Potency": "inactive"}
{"smiles": "CCc1ccc(NC(=O)CN2CCSc3ccc(S(=O)(=O)N4CCCC4)cc32)cc1", "Potency": "inactive"}
{"smiles": "COc1ccc(N2C(=O)CC(SC(C)C)C2=O)cc1", "note": "(stereo not drawn)", "Potency": "inactive"}
{"smiles": "COc1ccc(NC(=O)c2cc3cc(C)ccc3n2C)cc1", "Potency": "inactive"}
{"smiles": "Cc1ccc(CCNC(=O)c2ccc(CS(=O)(=O)Cc3cccc(C)c3)o2)cc1", "Potency": "inactive"}
{"smiles": "CCN(CC)c1cc(NC2CCCCC2)c2c3c(onc13)-c1ccccc1C2=O", "Potency": "8.91 µM (active)"}
{"smiles": "O=C(c1cccnc1)N(Cc1ccccc1)C(=O)c1cccnc1", "Potency": "inactive"}
{"smiles": "Cc1ccc(Nc2nc3ccccc3nc2-n2nc(C)cc2C)c(Cl)c1", "Potency": "inactive"}
{"smiles": "CC(C)(C)C1C/C(=C/c2ccco2)C(=O)/C(=C/c2ccco2)C1", "note": "(stereo not drawn)", "Potency": "31.6 µM (active)"}
{"smiles": "COc1ccc(S(=O)(=O)NCc2ccc(C(=O)N(C)Cc3ccco3)cc2)cc1", "Potency": "inactive"}
{"smiles": "Cc1cccc(N(C)C(=O)CS(=O)(=O)c2cccc3nsnc23)c1", "Potency": "inactive"}
{"smiles": "Cc1ccc(CCNC(=O)c2ccc(CNS(=O)(=O)c3ccc(C)cc3)cc2)cc1", "Potency": "inactive"}
{"smiles": "COc1ccc(OC)c(CCNC(=O)c2nn(C)c3c2CS(=O)(=O)c2ccccc2-3)c1", "Potency": "inactive"}
{"smiles": "C=CCn1c(-c2ccc3[nH]c(C)c(C)c3c2)n[nH]c1=S", "Potency": "50.1 µM (active)"}
{"smiles": "Cc1ccc(N2CCN(c3ccc(C)cc3)C2c2ccccn2)cc1", "Potency": "25.1 µM (active)"}
{"smiles": "O=C(NCCCN1CCOCC1)c1cc(-c2ccc(Cl)cc2)on1", "Potency": "inactive"}
{"smiles": "O=C1c2ccccc2C(=O)N1CCCc1nc(-c2ccccc2)no1", "Potency": "inactive"}
{"smiles": "COc1ccc(CCNc2nc(-c3ccc(F)cc3)cc(C(F)(F)F)n2)cc1OC", "Potency": "inactive"}
{"smiles": "COc1ccccc1C(=O)Nc1c(C(=O)Nc2ccc(C)cc2)oc2ccccc12", "Potency": "inactive"}
{"smiles": "Cc1cc(C)n2nc(SCC(N)=O)nc2n1", "Potency": "inactive"}
{"smiles": "Cc1csc2nc(COC(=O)c3ccc(NC(=O)COc4ccccc4F)cc3)cc(=O)n12", "Potency": "inactive"}
{"smiles": "CCOCCn1ccc2c(OCC(=O)NCc3ccc(C)cc3)cccc2c1=O", "Potency": "inactive"}
{"smiles": "Cc1cc2nc(C)n(CCCNC(=O)Nc3ccccc3)c2cc1C", "Potency": "inactive"}
{"smiles": "Cc1ccc(-c2n[nH]c(=S)n2/N=C/c2cc3c(cc2[N+](=O)[O-])OCO3)cc1", "Potency": "10 µM (active)"}
{"smiles": "Cc1ccc(-n2nnnc2CNC(=O)c2ccccc2C)cc1C", "Potency": "inactive"}
{"smiles": "Cc1ccc(C)c(NC(=S)NCC(c2cccnc2)N2CCOCC2)c1", "note": "(stereo not drawn)", "Potency": "inactive"}
{"smiles": "Cc1ccc(CNC(=O)CSc2c(C)cnc3c2c(=O)n(C)c(=O)n3C)cc1", "Potency": "inactive"}
{"smiles": "CCOC(=O)c1c(NC(=O)CSc2nnc(CN3CCOCC3)n2C)sc2c1CCCC2", "Potency": "inactive"}
{"smiles": "CCCc1cc(=O)n2[nH]c(NCc3ccc(CC)cc3)nc2n1", "Potency": "inactive"}
{"smiles": "CCc1cccc(C)c1Nc1c(-c2ccc(N(C)C)cc2)nc2ncccn12", "Potency": "35.5 µM (active)"}
{"smiles": "COc1cc(COCC(O)CN2CCN(Cc3ccc4c(c3)OCO4)CC2)cc(OC)c1OC", "note": "(stereo not drawn)", "Potency": "inactive"}
{"smiles": "COC(=O)c1ccccc1NC(=O)C(Cc1ccccc1)N1Cc2ccccc2C1=O", "note": "(stereo not drawn)", "Potency": "inactive"}
{"smiles": "CCc1nc2c(cnn2-c2ccc(C)cc2)c(=O)n1-c1ccc(C)cc1", "Potency": "inactive"}
{"smiles": "COc1ccc(-c2cn3c(C)c(C(=O)Nc4cc(C)cc(C)c4)sc3n2)cc1", "Potency": "inactive"}
